# Experimental data from PubChem BioAssay AID1578 (Sanford-Burnham Center for Chemical Genomics, 2009).
# Where “and” joins values, the source holds several entries; their conditions need not be identical. Equal values may be shown once. In all, about 290,000 compounds went through this assay and about 3,000 (1%) were called active. The sample as a whole holds a higher share of actives than the screen did. Unmarked numbers belong to inactive results. Rule as the data show it: active = inhibition mostly above about 36% (no sharp cut-off); inactive = mostly below about 34%.
# Assay: NOD1 signaling inhibitors, primary screen, cell-based, luminescence, uHTS (AID 1578);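 also: HEK-293T reporter cells stimulated with the NOD1 agonist gamma-tri-DAP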
# Conditions: NOD1-driven NF-kB luciferase reporter cells, at 4 µM, hits give high values
row,SMILES,inhibition
1,COc1cccc(Oc2coc3cc(OC(=O)N(C)C)ccc3c2=O)c1,6.2%
2,CCCCCn1c(=O)c(C(=O)Nc2ccccn2)c(O)c2ccccc21,-4.7%
3,CCC(=NCCO)c1c(O)n(-c2ccccc2)c(=O)[nH]c1=O,11.4%
4,O=C1NC(=O)N(CCc2ccc(F)cc2)C(=O)/C1=C/c1cccs1,12.9%
5,Cc1ccc(-c2nc3ccccc3c(=O)n2-c2ccncc2)cc1,-34.6%
6,C=C(C=O)C[C@@H]1C[C@H](O)C2OC3C[C@]4(C)OC5/C=C\CC6OC7C(CC=CCC6OC5CCCC4OC3CC2O1)OC1CC2OC3CC(=O)OC3C[C@@H](C)C[C@@]2(C)OC1C[C@@H]7C (some centres not stated),76% (active)
7,O=c1cccc2n1CC1CC2CN(Cc2c(Cl)cccc2Cl)C1 (configuration not stated),14%
8,CNS(=O)(=O)c1ccc(N=Cc2c(O)n(-c3cccc(C)c3)c(=O)[nH]c2=O)cc1,-26.7%
9,Cc1ccc(-n2c(O)c(/C=N/N3CCCCCC3)c(=O)[nH]c2=O)cc1C,1.1%
10,CNc1ccc2oc(C[C@H]3O[C@@]4(CC[C@H]3C)O[C@H]([C@H](C)C(=O)c3ccc[nH]3)[C@H](C)C[C@H]4C)nc2c1C(=O)O,76.2% (active)
11,CCOC(=O)c1[nH]ncc1CN1CCCC(C(=O)c2cccc(Cl)c2)C1 (configuration not stated),-5.2%
12,O=c1[nH]c(=S)n(C2CC2)c(O)c1C=NCC1CCCO1 (configuration not stated),-13.4%
13,O=C(Cc1ccccc1)N1CCN(Cc2cccc(Br)c2)CC1,0.2%
14,C=C(CC1CC(O)[C@]2(C)OC3CC4OC5C[C@]6(C)O[C@]7(C)CCC8OC9C[C@]%10(C)OC%11C(C)=CC(=O)OC%11CC%10OC9C[C@@H](C)C8OC7CC6O[C@]5(C)C/C=C\C4OC3CC2O1)C(=O)O (some centres not stated),-18.2%
15,CN1CCC(c2c[nH]c3ccccc23)C1 (configuration not stated),34.9% (active)
16,COc1ccccc1OCCCn1cc(C(=O)c2ccco2)c2ccccc21,3.3%
17,COC(=O)C[C@]1(C(=O)OC)CN(C#N)N(c2ccc(Cl)cc2)C12c1ccccc1-c1ccccc12,91.6% (active)
18,CCOc1ccccc1Oc1coc2cc(OC(=O)N(C)C)ccc2c1=O,0.4%
19,O=C1NC(=O)N(CCc2ccc(F)cc2)C(=O)/C1=C/c1ccco1,10.2%
20,O=C(CN1CCCC1)Nc1ccc(Cl)cc1C(=O)c1ccccc1,-5.6%
21,Cc1csc(=N)n1Cc1ccccc1,-19.9%
22,C[C@H]1O[C@@H](OC2CC[C@]3(C=O)[C@H]4CC[C@]5(C)[C@@H](C6=CC(=O)OC6)CC[C@]5(O)[C@@H]4CC[C@]3(O)C2)CC2OC(C)(C)OC21 (some centres not stated),89.2% (active)
23,O=C(CN1CC=C(c2ccccc2)CC1)Nc1c(Cl)cccc1Cl,30.6%
24,O=[N+]([O-])c1ccc(NCc2ccc(Cl)cc2)c2ccncc12,37% (active)
25,O=C(Cn1nc(-c2ccc(Cl)cc2)ccc1=O)N1CCC2(CC1)OCCO2,-21%
26,CC(C)(C)C(=O)c1cn(CC(=O)NCc2ccco2)c2ccccc12,-39.1%

row,SMILES,inhibition
1,CC(C)Sc1nnc([C@@H](N)Cc2c[nH]c3ccccc23)o1,-2.5%
2,CC(C)c1ccc(NC(=O)CCNC(=O)N2C[C@H]3C[C@@H](C2)c2cccc(=O)n2C3)cc1,-6.2%
3,O=[N+]([O-])c1ccc(NC2CCCC2)c2ccncc12,40.7%
4,O=c1cccc2n1CC1CC2CN(Cc2cccc(Cl)c2Cl)C1 (configuration not stated),63.8% (active)
5,O=C1CN(C(=O)CN2CCCCC2)C(c2ccccc2)c2cc(Br)ccc2N1 (configuration not stated),-24.1%
6,COc1cc(CC2C(=O)N(C)C(=O)N(C)C2=O)ccc1OCc1ccccc1,-15.9%
7,Cc1ccc(Cn2nc(C)c(C=O)c2Cl)cc1,-42.4%
8,CCOc1ccc(C2(C#N)CC[N+](C)(C)CC2)cc1,-0.5%
9,O=C(CCCc1ccccc1)NCCc1cnc[nH]1,-15.9%
10,COc1ccc(CC2(CCc3ccncc3)C(=O)NC(=O)NC2=O)cc1,-26.1%
11,Cc1ccc(N2C(=O)NC(=O)/C(=C\C=C\c3ccco3)C2=O)cc1C,48.7%
12,C=C(CO)CC1CC(O)[C@]2(C)OC3CC4OC5C[C@]6(C)O[C@]7(C)CCC8OC9C[C@]%10(C)OC%11C(C)=CC(=O)OC%11CC%10OC9C[C@@H](C)C8OC7CC6O[C@]5(C)C/C=C\C4OC3CC2O1 (some centres not stated),-6.2%
13,COc1cccc(C(=O)C2CN(C)CC2c2ccc(Cl)cc2)c1 (configuration not stated),-33.4%
14,Cc1ccc(CN(Cc2ccccc2)C(=S)NCC(=O)N2CCC3(CC2)OCCO3)o1,-33.5%
15,Cc1cc(/C=C2\C(=O)NC(=O)N(C)C2=O)c(C)n1-c1ccc2c(c1)OCO2,-6.1%
16,CC(C)(C)c1cc([N+](=O)[O-])cc(C(C)(C)C)c1O,67.8% (active)
17,CN(C)CC1Oc2ccccc2OC1(O)c1ccccc1 (configuration not stated),56.4% (active)
18,Cc1nc2cc(C(F)(F)F)ccc2n1C1CCN(Cc2nnnn2Cc2ccc3c(c2)OCO3)CC1,62.6% (active)
19,CC(C)[C@]12O[C@H]1[C@@H]1O[C@]13[C@]1(O[C@H]1C[C@H]1C4=C(CC[C@@]13C)C(=O)OC4)[C@@H]2O,107% (active)
20,c1ccc(-c2nc(N3CCOCC3)s[n+]2-c2ccccc2)cc1,-49.7%
21,C/C(=N\N1CCCCCC1)c1c(O)n(C)c(=O)n(C)c1=O,-4.6%
22,COc1cc2c(cc1OC)-c1c3c(cc4c1[C@@H](C2)N(C)CC4)OCO3,-23.9%
23,CN1CCC2(O)OCCCC2C1 (configuration not stated),4.3%
24,CC1CCC[C@H](O)CCCCCc2cc(O)cc(O)c2C(=O)O1 (some centres not stated),-20.3% and 0.8%
25,CC(C)c1oc(=O)cc2c1[C@@H](O)[C@H]1OC(=O)[C@@]3(C)CC[C@@H](O)[C@@]2(C)C13 (some centres not stated),-5.4%
26,CC(=O)N1N=C2C3CCN(CC3)C2C1c1ccc(C)cc1 (configuration not stated),-23.8%

row,SMILES,inhibition
1,Cc1cccc(N2C(=O)NC(=O)C3(Cc4cc(C)ccc4N(C)C3)C2=O)c1 (configuration not stated),11%
2,Cc1c(N=Nc2c(O)[nH]c(=S)[nH]c2=O)c(=O)n(-c2ccccc2)n1C,12.7%
3,O=C(CCc1ccc(O)cc1)N1C[C@H]2C[C@@H](C1)c1cccc(=O)n1C2,9.1%
4,O=C(Nc1ccncc1)c1cccn(Cc2ccccc2)c1=O,33.5% (active)
5,CC12CC[C@H]3[C@@H](CCC4(O)C[C@H](O)CCC34/C=N/NC(=O)Cc3ccccc3)C1(O)CCC2C1=CC(=O)OC1 (some centres not stated),-7%
6,CC12CC[C@H]3[C@@H](CCC4(O)C[C@H](O)CCC34/C=N/NC(=O)c3ccccc3O)C1(O)CCC2C1=CC(=O)OC1 (some centres not stated),4.5%
7,CC/C(=N\NC(=O)c1ccccc1)c1c(O)n(Cc2ccccc2)c(=O)[nH]c1=O,12.5%
8,CCOP(=O)(OCC)c1cc(C)c(O)c(C(C)(C)C)c1,-1.1%
9,CN1CC(C(=O)c2ccc(Cl)cc2)C(c2ccccc2F)C1 (configuration not stated),-15.7%
10,Cc1ccc(C)c(NP(=O)(Oc2ccccc2)Oc2ccccc2)c1,48.1% (active)
11,Cc1nc2cc(C(F)(F)F)ccc2n1C1CCN(Cc2nnnn2Cc2cccs2)CC1,-21.1%
12,Cn1c(O)c(C=Nc2ccccc2-c2ccccc2)c(=O)n(C)c1=O,-12.2%
13,CC(C)Oc1ccc(CCN)cc1Cl,-19.6%
14,CN1CCN(Cc2cc(C(C)(C)C)c(O)c(C(C)(C)C)c2)CC1,16.1%
15,O=[N+]([O-])c1ccccc1CNCCc1c[nH]c2ccccc12,-15.3%
16,OC(CN1CCC(c2c[nH]c3ccccc23)CC1)C(F)(F)F (configuration not stated),1.1%
17,CC(C)(C)NC(=S)/N=C(\N)N[N+](=O)[O-],-21.7%
18,CC12CC[C@H]3[C@@H](CCC4(O)C[C@H](O)CCC34/C=N/NC(=O)c3ccc(O)cc3)C1(O)CCC2C1=CC(=O)OC1 (some centres not stated),-7.5%
19,COc1ccccc1NC(=O)N1C[C@@H]2C[C@@H](C1)c1cccc(=O)n1C2,-34.3%
20,Fc1cccc(CN2CCN(c3ccc(Cl)cc3)CC2)c1,-10.4%
21,COC(=O)[C@@H]1[C@@H](C(=O)OC)C2(c3ccccc3-c3ccccc32)N(c2ccc(Cl)cc2)N1C#N,-7.2%
22,COCc1cc(OC(=O)N(C)C)nc2c1c(C)nn2C,-6.7%
23,O=C(Nc1cccc(C(F)(F)F)c1)c1cccn(Cc2ccc3c(c2)OC(F)(F)O3)c1=O,35.6%
24,Cc1ccc(OCC(=O)N2CCN(C3CCC(c4ccccc4)CC3)CC2)cc1 (configuration not stated),-32.4%
25,S=C(NCCc1ccccc1)NCCc1cnc[nH]1,0.7%
